Here are results for one sequence from paper PMC7862700, “An all-to-all approach to the identification of sequence-specific readers for epigenetic DNA modifications on cytosine”.

What all share (test): DAPPL (digital affinity profiling via proximity ligation, sequencing); 10 mM Tris-HCl pH 7.5, 50 mM NaCl, 1 mM DTT, 4% glycerol, room temperature, 30 min; GST-TFs on glutathione beads, 16-mer random dsDNA library, 0.1% formaldehyde crosslink after washing; high values mean tight binding
One test addresses T1, FLI1 (Homo sapiens, UniProt Q01543 1-452).
T1 sequence: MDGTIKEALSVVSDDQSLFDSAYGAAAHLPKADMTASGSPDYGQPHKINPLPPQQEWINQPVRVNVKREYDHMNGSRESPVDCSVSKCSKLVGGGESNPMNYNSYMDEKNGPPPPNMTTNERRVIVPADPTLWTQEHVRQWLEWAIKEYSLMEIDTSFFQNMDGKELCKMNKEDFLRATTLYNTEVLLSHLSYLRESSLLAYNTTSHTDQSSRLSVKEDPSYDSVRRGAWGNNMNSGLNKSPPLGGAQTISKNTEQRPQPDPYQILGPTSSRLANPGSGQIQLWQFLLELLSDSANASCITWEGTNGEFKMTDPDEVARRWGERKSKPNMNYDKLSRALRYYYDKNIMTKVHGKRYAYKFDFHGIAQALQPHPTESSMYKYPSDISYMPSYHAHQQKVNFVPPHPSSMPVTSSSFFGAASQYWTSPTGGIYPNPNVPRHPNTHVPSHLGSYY
The settings on record: protein: recombinant; tags: N-terminal GST; dsDNA, one strand shown. The method, boiled down:
(§1)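 Sequencing on an Illumina NextSeq500 followed washing, crosslinking with 0.1% formaldehyde, proximity ligation (BsaI/T4 ligase, 1 h, 37 °C) and PCR amplification of pools that had been incubated for 30 min at room temperature with 200 nmole of a random double-stranded 16-mer DNA library in Tris/NaCl/DTT/glycerol buffer. Each pool held DNA-barcoded human transcription factors, expressed in yeast as GST fusions and captured on glutathione beads, plus a tag-only sample. Binding signal is a hexamer's read frequency for a factor divided by its frequency in the tag-only sample.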

In a further test the target is T2, ELK1 (Homo sapiens, UniProt P19419 1-428).
T2 sequence: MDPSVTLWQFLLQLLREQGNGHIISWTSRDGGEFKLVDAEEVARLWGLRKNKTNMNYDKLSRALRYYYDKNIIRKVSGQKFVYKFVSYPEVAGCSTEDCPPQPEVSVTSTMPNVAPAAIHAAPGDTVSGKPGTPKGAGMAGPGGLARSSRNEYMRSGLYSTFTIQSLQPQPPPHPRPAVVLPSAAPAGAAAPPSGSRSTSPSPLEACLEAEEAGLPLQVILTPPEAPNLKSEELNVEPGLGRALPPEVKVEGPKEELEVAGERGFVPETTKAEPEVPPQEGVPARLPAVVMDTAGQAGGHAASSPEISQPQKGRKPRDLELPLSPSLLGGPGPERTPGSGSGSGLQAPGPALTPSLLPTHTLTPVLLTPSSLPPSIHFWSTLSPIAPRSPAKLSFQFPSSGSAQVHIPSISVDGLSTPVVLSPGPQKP
The settings on record: protein: recombinant; tags: N-terminal GST; dsDNA, one strand shown. The method, boiled down: as §1

The next test concerns the target T3, GABPA (Homo sapiens, UniProt Q06546 1-454).
T3 sequence: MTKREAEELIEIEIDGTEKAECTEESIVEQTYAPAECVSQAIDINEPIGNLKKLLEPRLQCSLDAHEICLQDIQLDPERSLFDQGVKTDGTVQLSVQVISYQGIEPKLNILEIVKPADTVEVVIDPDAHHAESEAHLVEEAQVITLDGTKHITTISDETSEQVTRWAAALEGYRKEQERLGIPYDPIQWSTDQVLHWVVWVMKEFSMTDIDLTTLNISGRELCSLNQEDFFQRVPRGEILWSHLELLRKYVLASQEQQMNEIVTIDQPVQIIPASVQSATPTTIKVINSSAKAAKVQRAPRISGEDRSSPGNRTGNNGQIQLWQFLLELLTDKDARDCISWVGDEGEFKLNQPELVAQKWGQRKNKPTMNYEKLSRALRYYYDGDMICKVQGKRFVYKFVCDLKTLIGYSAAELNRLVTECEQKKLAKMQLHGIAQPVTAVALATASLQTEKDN
As to conditions: protein: recombinant; tags: N-terminal GST; dsDNA, one strand shown. The gist of the method:
as §1

A further test has as its target T4, ERG (Homo sapiens, UniProt P11308 1-479).
T4 sequence: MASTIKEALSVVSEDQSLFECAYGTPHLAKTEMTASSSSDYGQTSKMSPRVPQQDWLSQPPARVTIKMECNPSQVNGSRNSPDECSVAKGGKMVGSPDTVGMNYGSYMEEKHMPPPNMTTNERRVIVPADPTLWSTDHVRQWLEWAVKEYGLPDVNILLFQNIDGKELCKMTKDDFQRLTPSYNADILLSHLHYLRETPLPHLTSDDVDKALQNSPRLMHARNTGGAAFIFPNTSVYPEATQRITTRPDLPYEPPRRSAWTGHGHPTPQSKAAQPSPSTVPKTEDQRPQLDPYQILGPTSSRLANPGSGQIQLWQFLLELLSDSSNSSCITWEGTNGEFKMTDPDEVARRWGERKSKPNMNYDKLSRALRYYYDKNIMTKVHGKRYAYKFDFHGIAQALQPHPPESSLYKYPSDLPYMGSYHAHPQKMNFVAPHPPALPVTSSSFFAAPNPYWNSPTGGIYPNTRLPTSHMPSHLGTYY
As to conditions: protein: recombinant; tags: N-terminal GST; dsDNA, one strand shown. The gist of the method:
as §1

In a further test the target is ELF1 (Homo sapiens, UniProt P32519 1-619). As to conditions: protein: recombinant; tags: N-terminal GST; dsDNA, one strand shown. The gist of the method: as §1
ELF1, sequence (P32519 whole entry): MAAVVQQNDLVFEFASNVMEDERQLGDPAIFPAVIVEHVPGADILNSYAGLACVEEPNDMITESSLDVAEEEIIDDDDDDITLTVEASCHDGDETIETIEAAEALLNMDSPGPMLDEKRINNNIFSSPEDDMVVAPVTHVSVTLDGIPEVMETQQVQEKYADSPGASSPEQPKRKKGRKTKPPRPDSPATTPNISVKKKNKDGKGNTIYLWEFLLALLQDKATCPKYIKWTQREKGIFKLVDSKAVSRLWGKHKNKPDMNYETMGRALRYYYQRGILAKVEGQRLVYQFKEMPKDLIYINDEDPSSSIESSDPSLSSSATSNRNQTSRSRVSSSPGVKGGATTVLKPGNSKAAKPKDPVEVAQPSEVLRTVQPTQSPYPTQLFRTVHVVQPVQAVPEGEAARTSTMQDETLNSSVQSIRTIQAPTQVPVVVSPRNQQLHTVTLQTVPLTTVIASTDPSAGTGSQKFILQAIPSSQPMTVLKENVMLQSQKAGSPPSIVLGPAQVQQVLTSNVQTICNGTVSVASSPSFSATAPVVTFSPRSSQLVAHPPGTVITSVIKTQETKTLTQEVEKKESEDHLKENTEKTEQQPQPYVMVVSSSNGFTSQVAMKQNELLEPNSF
For the next test, the target named is T5, EHF (Homo sapiens, UniProt Q9NZC4 1-300).
T5 sequence: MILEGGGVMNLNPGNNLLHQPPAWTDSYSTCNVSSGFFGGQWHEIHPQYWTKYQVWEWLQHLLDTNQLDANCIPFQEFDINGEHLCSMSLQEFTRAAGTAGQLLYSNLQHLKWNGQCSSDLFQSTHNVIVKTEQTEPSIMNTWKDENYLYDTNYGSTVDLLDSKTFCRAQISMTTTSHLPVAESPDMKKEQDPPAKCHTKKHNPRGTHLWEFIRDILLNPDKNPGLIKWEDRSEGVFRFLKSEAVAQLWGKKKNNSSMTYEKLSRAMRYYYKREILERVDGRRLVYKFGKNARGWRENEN
The settings on record: protein: recombinant; tags: N-terminal GST; dsDNA, one strand shown. The method, boiled down:
as §1

The next test concerns the target SPI1 (Homo sapiens, UniProt P17947 1-270). The settings on record: protein: recombinant; tags: N-terminal GST; dsDNA, one strand shown. The method, boiled down: as §1
The target in a further test is SPIB (Homo sapiens, UniProt Q01892 1-262). The settings on record: protein: recombinant; tags: N-terminal GST; dsDNA, one strand shown. The gist of the method: as §1
SPIB, sequence (Q01892 whole entry): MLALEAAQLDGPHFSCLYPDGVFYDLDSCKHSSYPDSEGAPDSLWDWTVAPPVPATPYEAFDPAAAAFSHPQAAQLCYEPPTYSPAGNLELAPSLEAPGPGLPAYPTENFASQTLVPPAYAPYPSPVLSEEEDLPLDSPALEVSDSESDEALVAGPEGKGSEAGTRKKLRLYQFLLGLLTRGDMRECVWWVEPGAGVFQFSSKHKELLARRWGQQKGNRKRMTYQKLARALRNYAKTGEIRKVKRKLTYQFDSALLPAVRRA
Another test has as its target T6, ELK3 (Homo sapiens, UniProt P41970 1-407).
T6 sequence: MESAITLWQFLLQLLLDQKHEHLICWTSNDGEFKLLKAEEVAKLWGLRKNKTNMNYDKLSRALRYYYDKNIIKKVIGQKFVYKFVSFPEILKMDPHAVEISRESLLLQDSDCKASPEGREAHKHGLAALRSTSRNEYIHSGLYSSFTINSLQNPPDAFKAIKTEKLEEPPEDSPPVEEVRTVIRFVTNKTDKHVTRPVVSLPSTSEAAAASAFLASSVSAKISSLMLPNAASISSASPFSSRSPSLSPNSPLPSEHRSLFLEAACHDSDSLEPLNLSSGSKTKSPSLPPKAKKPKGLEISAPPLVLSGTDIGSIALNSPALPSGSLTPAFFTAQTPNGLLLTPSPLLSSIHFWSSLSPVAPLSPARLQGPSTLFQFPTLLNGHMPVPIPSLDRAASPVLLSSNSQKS
The settings on record: protein: recombinant; tags: N-terminal GST; dsDNA, one strand shown. The method, boiled down: as §1

The target in a further test is T7, FEV (Homo sapiens, UniProt Q99581 1-238).
T7 sequence: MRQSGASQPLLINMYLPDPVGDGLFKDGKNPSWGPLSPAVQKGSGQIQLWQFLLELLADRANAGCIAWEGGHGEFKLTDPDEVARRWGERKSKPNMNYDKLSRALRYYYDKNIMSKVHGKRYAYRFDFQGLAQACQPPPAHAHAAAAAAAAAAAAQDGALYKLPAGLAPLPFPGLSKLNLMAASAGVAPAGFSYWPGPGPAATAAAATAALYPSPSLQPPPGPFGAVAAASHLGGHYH
The settings on record: protein: recombinant; tags: N-terminal GST; dsDNA, one strand shown. The gist of the method:
as §1

The target of another test is ETV5 (Homo sapiens, UniProt P41161 1-510). The settings on record: protein: recombinant; tags: N-terminal GST; dsDNA, one strand shown. The gist of the method: as §1
ETV5, sequence (P41161 whole entry): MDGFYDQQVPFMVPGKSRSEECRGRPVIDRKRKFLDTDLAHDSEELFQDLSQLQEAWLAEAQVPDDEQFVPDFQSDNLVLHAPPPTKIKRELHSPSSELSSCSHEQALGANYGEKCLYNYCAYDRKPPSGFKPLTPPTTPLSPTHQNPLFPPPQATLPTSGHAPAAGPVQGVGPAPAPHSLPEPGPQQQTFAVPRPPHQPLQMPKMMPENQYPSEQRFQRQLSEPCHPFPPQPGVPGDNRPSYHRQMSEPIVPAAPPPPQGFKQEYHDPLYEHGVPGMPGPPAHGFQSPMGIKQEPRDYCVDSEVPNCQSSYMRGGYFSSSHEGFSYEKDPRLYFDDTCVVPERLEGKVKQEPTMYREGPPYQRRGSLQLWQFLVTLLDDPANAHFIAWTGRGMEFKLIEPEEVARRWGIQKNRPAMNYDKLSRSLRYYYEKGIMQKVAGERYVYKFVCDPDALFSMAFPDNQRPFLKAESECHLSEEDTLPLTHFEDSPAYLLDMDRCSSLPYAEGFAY
For the next test, the target named is HSF1 (Homo sapiens, UniProt Q00613 1-529). The settings on record: protein: recombinant; tags: N-terminal GST; chain copies: 3; dsDNA, one strand shown. The gist of the method: as §1
HSF1, sequence (Q00613 whole entry): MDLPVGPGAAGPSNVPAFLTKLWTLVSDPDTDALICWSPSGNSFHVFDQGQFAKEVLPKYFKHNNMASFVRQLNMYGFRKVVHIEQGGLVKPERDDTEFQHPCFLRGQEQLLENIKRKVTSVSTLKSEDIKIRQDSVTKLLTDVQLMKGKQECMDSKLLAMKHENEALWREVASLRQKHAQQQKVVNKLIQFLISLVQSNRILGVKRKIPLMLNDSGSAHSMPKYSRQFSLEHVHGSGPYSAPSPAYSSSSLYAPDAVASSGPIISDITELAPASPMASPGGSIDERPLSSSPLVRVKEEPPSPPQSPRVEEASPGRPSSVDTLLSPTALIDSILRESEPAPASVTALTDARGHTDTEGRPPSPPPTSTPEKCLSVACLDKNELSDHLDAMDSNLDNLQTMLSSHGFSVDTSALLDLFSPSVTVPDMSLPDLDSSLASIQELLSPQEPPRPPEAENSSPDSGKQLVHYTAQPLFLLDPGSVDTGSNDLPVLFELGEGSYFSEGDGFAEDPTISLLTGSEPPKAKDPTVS
For a further test, the target named is T8, SPIC (Homo sapiens, UniProt Q8N5J4 1-248).
T8 sequence: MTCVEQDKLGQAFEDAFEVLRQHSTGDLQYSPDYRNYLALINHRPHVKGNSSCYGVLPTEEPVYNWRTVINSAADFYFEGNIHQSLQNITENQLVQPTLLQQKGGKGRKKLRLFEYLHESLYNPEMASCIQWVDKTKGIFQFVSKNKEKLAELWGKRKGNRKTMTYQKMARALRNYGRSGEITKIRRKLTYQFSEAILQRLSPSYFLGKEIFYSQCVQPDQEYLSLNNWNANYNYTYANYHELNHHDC
The settings on record: protein: recombinant; tags: N-terminal GST; dsDNA, one strand shown. The gist of the method: as §1

The target in the next test is ELF4 (Homo sapiens, UniProt Q99607 1-663). The settings on record: protein: recombinant; tags: N-terminal GST; dsDNA, one strand shown. The gist of the method: as §1
ELF4, sequence (Q99607 whole entry): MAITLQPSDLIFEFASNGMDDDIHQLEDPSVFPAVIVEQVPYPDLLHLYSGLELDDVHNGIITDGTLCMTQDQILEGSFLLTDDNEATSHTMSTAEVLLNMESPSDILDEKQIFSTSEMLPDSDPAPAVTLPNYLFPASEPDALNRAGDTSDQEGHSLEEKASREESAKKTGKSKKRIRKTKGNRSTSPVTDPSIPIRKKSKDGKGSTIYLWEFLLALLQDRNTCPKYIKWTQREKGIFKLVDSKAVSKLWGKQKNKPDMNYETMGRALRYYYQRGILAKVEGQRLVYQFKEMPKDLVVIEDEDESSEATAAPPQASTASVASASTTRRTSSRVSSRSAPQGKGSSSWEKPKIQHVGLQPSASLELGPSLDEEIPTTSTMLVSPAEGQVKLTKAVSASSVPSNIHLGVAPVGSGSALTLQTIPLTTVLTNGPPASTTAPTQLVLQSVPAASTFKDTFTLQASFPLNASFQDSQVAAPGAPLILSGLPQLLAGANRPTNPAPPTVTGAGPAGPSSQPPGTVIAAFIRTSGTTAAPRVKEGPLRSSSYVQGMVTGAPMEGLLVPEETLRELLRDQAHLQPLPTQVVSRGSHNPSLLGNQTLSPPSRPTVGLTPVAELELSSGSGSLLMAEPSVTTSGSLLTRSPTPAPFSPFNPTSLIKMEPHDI
A further test addresses T9, ELK4 (Homo sapiens, UniProt P28324-2 1-405).
T9 sequence: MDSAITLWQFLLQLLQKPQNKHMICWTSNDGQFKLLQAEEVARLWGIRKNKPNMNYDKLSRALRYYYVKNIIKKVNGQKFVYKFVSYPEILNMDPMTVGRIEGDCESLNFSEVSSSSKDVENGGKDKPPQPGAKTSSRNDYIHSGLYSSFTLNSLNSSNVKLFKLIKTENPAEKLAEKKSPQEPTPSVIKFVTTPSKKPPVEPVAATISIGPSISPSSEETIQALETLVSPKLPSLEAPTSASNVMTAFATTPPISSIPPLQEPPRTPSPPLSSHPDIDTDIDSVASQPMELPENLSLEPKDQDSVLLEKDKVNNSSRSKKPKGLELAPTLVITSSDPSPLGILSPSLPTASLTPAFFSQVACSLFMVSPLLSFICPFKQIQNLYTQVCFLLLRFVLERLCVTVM
The settings on record: protein: recombinant; tags: N-terminal GST; dsDNA, one strand shown. The method, boiled down: as §1

For the next test, the target named is T10, ETV2 (Homo sapiens, UniProt O00321 1-342).
T10 sequence: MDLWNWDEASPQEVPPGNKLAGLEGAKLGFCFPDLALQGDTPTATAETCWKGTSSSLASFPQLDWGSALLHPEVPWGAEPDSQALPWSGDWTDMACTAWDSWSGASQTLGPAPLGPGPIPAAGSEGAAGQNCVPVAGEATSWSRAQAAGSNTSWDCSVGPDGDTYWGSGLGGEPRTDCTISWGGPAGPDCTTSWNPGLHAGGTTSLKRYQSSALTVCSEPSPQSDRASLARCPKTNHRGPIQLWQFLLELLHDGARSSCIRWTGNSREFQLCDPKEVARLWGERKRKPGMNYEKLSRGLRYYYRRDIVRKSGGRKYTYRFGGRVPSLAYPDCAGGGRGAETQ
As to conditions: protein: recombinant; tags: N-terminal GST; dsDNA, one strand shown. The gist of the method:
as §1

For a further test, the target named is T11, ELF3 (Homo sapiens, UniProt P78545 1-371).
T11 sequence: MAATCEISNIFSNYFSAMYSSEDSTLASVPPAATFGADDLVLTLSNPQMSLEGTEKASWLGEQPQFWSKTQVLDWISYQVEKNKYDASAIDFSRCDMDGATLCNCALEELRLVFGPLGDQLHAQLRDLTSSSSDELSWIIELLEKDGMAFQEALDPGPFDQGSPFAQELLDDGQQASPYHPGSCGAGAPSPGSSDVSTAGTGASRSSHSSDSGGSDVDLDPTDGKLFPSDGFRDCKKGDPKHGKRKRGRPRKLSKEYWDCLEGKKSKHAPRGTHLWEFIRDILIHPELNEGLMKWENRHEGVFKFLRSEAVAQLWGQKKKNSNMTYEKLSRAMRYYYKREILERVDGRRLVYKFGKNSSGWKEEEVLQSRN
As to conditions: protein: recombinant; tags: N-terminal GST; dsDNA, one strand shown. The method, boiled down:
as §1

A further test concerns the target ETV1 (Homo sapiens, UniProt P50549 1-477). The settings on record: protein: recombinant; tags: N-terminal GST; dsDNA, one strand shown. The method, boiled down: as §1

ETV1, sequence (P50549 whole entry): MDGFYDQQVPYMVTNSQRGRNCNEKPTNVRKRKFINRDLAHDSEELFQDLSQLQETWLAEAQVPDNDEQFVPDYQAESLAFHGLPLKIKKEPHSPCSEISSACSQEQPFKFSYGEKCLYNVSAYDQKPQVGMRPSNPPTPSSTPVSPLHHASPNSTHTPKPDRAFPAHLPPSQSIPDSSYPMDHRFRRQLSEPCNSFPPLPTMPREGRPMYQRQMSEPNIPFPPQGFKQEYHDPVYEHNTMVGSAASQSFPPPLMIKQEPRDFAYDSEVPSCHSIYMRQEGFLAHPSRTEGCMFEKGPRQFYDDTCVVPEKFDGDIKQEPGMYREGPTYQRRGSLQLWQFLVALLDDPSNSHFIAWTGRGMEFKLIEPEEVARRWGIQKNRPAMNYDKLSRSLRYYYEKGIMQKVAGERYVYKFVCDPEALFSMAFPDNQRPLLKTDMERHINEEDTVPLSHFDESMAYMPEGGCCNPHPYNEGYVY

On to CTGACA, for which the binding signal with FLI1 was 1.19 fold enrichment (6-mer frequency, TF over GST control); with ELK1, 1.18 fold enrichment (6-mer frequency, TF over GST control); in the test with GABPA, 1.2 fold enrichment (6-mer frequency, TF over GST control); with ERG, 1.22 fold enrichment (6-mer frequency, TF over GST control); with ELF1, 1.27 fold enrichment (6-mer frequency, TF over GST control); in the test with EHF it was 1.32 fold enrichment (6-mer frequency, TF over GST control). Further, the binding signal was 1.26 fold enrichment (6-mer frequency, TF over GST control) with SPI1; 1.17 fold enrichment (6-mer frequency, TF over GST control) with SPIB; 1.24 fold enrichment (6-mer frequency, TF over GST control) in the test with ELK3; 1.19 fold enrichment (6-mer frequency, TF over GST control) with FEV; 1.22 fold enrichment (6-mer frequency, TF over GST control) with ETV5; 1.01 fold enrichment (6-mer frequency, TF over GST control) with HSF1. Moreover, the binding signal was 1.03 fold enrichment (6-mer frequency, TF over GST control) with SPIC; 1.27 fold enrichment (6-mer frequency, TF over GST control) with ELF4; 1.29 fold enrichment (6-mer frequency, TF over GST control) with ELK4; 1.2 fold enrichment (6-mer frequency, TF over GST control) with ETV2; 1.25 fold enrichment (6-mer frequency, TF over GST control) with ELF3; 1.19 fold enrichment (6-mer frequency, TF over GST control) in the test with ETV1.
